# Assay outcomes (PubChem BioAssay)
# pS6 MEF inh = inhibitors of mTORC1 signaling in Tsc2-/- p53-/- MEF cells. Tsc2-/- p53-/- MEF, phospho-rpS6 immunofluorescence/PI, 24 h. Potency, µM (series often up to 38.3 µM), without a hit: at the highest dose activity change, negative = inhibition, hits mostly inhibitors. 0.78% of 44,000 active. AID 493208;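 further: potency means the concentration at half of the fitted maximal effect; plate controls were DMSO for no effect and rapamycin for full effect; nearly all actives have a fitted effect of over 50% in size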
#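 Cell-based qHTS: Tsc2-/- p53-/- MEF, 24 h cpd, 37 °C; fix/perm, anti-phospho-S6 Alexa-488 + PI; Acumen 488 nm scan; pS6/PI ratio, % positive cells; rapamycin 7.5 nM = inhibition ref; PI count = viability.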
# p53null 32C kill = selectivity test: cytotoxicity in p53 null cells, permissive temperature | H1299-neo p53 null cells, ATP luminescence, 24 h, 32C | Potency, µM (series often up to 46.1 µM), without a hit: top-dose activity change, negative = cytotoxicity, most hits filed as cytotoxic | 0.62% of 55,000 active | AID 903;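 further: potency means the concentration at half of the fitted maximal effect; 0% = DMSO only and -100% = full killing by 100 µM tamoxifen; nearly all actives have a fitted effect of over 55% in size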
#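 ATP-content luminescence in p53-null H1299-neo cells after 24 h compound exposure (up to 46 uM) at 32C permissive temperature; 0% and 100% killing set by DMSO and 100 uM tamoxifen; Hill-equation AC50.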
# S16 viability = toxic to S16 Pmp22-F2sN Schwann cells | S16 Pmp22-F2sN Schwann cells viability, CellTiter-Glo, 24 h | Potency, µM (highest dose often 57.5 µM), inactives show at the highest dose activity change, negative = cytotoxicity, hits mostly cytotoxic | 0.48% of 43,000 active | AID 1508642; further: potency means the concentration at half of the fitted maximal effect; on the % scale 0 is the no-effect control and ±100 the full control effect; nearly all actives have a fitted effect of over 65% in size
#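 Used to flag compounds lowering reporter output through toxicity, this quantitative HTS measures ATP-based CellTiter-Glo luminescence in S16 Pmp22-F2sN Schwann cells after 24 h compound exposure at 37C.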
# PMP22 txn prim = modulates PMP22 transcription in S16 Schwann cells | S16 Pmp22-F2sN Schwann cells (luciferase reporters placed in the Pmp22 gene), FLuc/NLuc coincidence luminescence, 24 h | Potency, µM (series often up to 57.5 µM), without a hit: at the top dose activity change, negative = inhibition, actives largely listed as inhibitors | 2% of 43,000 active; active means clear falling dose curves in both reporters; inconclusive means both reporters move, but less clearly or upward; inactive means either reporter flat; the % is the NLuc reporter signal; further: potency means the concentration at half of the fitted maximal effect; on the % scale 0 is the no-effect control and ±100 the full control effect
#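 Luminescent read-out of sequential FLuc and NLuc signals from a reporter embedded in the Pmp22 3' UTR of S16 Schwann cells, taken after 24 h compound exposure at 37C; compounds reducing both signals score as inhibitors of expression.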
# p53null 39C tox = p53 null cell cytotoxicity, nonpermissive temperature | Potency, µM (doses to about 46.1 µM), inactives show at the highest dose activity, negative = cell killing, actives largely listed as cytotoxic | 0.97% of 55,000 active | H1299 p53-null (neo) cells, 39C, ATPlite viability, 24 h;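 further: potency means the concentration at half of the fitted maximal effect; 0% = DMSO only and -100% = full killing by 100 µM tamoxifen; nearly all actives have a fitted effect of over 50% in size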
#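 Cells seeded at 600/well, 37C overnight. Compound added (up to 46 uM), plates shifted to 39C for 24 hr. ATPlite added, luminescence read after 20 min at room temperature.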
# OvCa metastasis = blocks SKOV3ip1 adhesion and invasion in omental model; Potency, µM (top dose mostly 45.8 µM), inactives show top-dose activity change, negative = inhibition, usual class: inhibitors; 0.1% of 46,000 active; SKOV3ip1-GFP adhesion/invasion on 3D omental model, fluorescence;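 further: potency means the concentration at half of the fitted maximal effect; plate controls were DMSO wells for no effect and tomatine positive control wells for full effect; nearly all actives have a fitted effect of over 65% in size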
#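 qHTS, 4-pt dose (0.36-46 umol/L); SKOV3ip1-GFP, 1,200 cells/well, no FBS; primary omental fibroblast/mesothelial co-culture 48 h pre-grown; 2 h RT + 16 h 37 C; PBS wash, 4% PFA; GFP count 488/509 nm.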
# NLuc saturating = inhibits NanoLuc at saturating substrate, PMP22 counter-screen | shares compounds with PMP22 txn prim | Secreted NLuc enzyme (filtered S16 cell medium), Nano-Glo luminescence | Potency, µM (highest dose often 57.5 µM), for the others: at the top dose activity change, negative = inhibition, usual class: inhibitors | 4% of 690 active | AID 1508638; further: potency means the concentration at half of the fitted maximal effect; on the % scale 0 is the no-effect control and ±100 the full control effect
# NLuc Km ctr = NanoLuc inhibition at Km substrate, PMP22 artifact check; shares compounds with PMP22 txn prim; 5% of 690 active; secreted NLuc enzyme, coelenterazine luminescence, Km conditions; Potency, µM (highest dose often 57.5 µM), inactives show at the top dose activity change, negative = inhibition, usual class: inhibitors; further: potency means the concentration at half of the fitted maximal effect; on the % scale 0 is the no-effect control and ±100 the full control effect
# FLuc ctr PMP22 = inhibits firefly luciferase, PMP22 counter-screen. shares compounds with PMP22 txn prim. purified P. pyralis FLuc, luminescence, 10 min. Potency, µM (top dose mostly 57.5 µM), without a hit: at the top dose activity, negative = inhibition, most hits filed as inhibitors. 690 tested, under 10 active. AID 1508640; further: % of control where 0% means no effect
# Target sequence (P08659 whole entry, looked up): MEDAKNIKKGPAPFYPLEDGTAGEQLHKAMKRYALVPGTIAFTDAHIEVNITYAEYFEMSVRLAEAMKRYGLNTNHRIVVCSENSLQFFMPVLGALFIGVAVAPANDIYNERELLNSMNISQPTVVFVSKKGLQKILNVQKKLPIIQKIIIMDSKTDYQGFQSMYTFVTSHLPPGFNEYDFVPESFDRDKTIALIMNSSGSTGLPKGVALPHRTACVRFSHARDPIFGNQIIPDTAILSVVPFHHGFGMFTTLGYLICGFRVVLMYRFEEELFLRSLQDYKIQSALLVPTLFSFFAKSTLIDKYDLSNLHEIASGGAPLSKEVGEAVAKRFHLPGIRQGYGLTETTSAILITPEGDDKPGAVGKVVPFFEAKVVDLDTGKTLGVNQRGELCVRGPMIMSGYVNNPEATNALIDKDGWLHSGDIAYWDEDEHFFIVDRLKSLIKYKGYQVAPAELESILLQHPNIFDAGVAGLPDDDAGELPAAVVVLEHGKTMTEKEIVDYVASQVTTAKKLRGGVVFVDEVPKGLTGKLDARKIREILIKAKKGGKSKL
# S16 viab conf = S16 Schwann cell cytotoxicity, confirmatory; shares compounds with PMP22 txn prim; S16 Schwann cells viability, CellTiter-Glo ATP luminescence, 24 h; Potency, µM (top dose mostly 57.5 µM), without a hit: at the top dose activity change, negative = viability loss, actives largely listed as cytotoxic; 7% of 690 active; AID 1508641; further: potency means the concentration at half of the fitted maximal effect; on the % scale 0 is the no-effect control and ±100 the full control effect
# PMP22 txn conf = confirmation of modulators of PMP22 gene transcription in S16 cells. shares compounds with PMP22 txn prim. Potency, µM (doses to about 57.5 µM), for the others: top-dose activity change, negative = inhibition, hits mostly inhibitors. S16 Schwann cells Pmp22-F2sN, dual luciferase, 24 h. 22% of 690 active; active means clear falling dose curves in both reporters; inconclusive means both reporters move, but less clearly or upward; inactive means either reporter flat; the % is the FLuc reporter signal; further: potency means the concentration at half of the fitted maximal effect
# PMP22 prot conf = rat PMP22 protein level modulation, confirmatory; shares compounds with PMP22 txn prim; S16 Schwann cells Pmp22-HiBiT, luminescence, 48 h; Potency, µM (top dose mostly 27.9 µM), inactives show at the highest dose activity change, negative = inhibition, hits mostly inhibitors; 95 tested, under 10 active; AID 1508647
# Target sequence (P25094 whole entry, looked up): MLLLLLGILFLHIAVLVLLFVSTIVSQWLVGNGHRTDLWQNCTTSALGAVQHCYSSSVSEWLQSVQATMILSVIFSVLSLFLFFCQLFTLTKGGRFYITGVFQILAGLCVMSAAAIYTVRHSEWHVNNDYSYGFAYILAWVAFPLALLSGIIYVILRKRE
# The depositor's hits bear a star; i = inactive; ? = inconclusive; · = not tested or not shown; [ ] = dose if it differs, or a comment. Compounds with a hit are over-represented: about 3.1% of the library has one in this group of screens. Unless noted, the call rests on the fitted dose curve; in most records, active means well fitted curve in the direction sought with a large enough effect; inconclusive means small, poorly fitted or top-dose-only effect, or another doubt; inactive means no such curve, though single readings can be large; an effect the other way counts as inactive or inconclusive.
SMILES,pS6 MEF inh,p53null 32C kill,S16 viability,PMP22 txn prim,p53null 39C tox,OvCa metastasis,NLuc saturating,NLuc Km ctr,FLuc ctr PMP22,S16 viab conf,PMP22 txn conf,others
O=S(=O)(c1ccc(-c2csc(=Nc3ccc(OC(F)(F)Cl)cc3)n2CCCO)cc1)N1CCCC1,?,-4.5%[9.22 µM],?,15µM*,22.3%,?,0.4%,-1.6%,-9.7%,21.7µM*,19.3µM*,
Cc1ccc(S(=O)(=O)C(CNS(=O)(=O)c2ccc(F)c(C(F)(F)F)c2)c2ccco2)cc1 (configuration not stated),?,6.1%,?,14.2µM*,-12.9%,4.7%,-1.0%,?,3.9%,-1.4%,-11.6%,
CCc1ccccc1-n1nnc(-c2nc(-c3ccccc3F)no2)c1C,0.9%,?,2.3%,?,-22.8%,i,·,·,·,·,·,
NC(=O)[C@@H](CCC(F)(F)F)N(Cc1ccc(-c2ncon2)cc1F)S(=O)(=O)c1ccc(Cl)cc1,·,·,·,·,·,-16.6%,·,·,·,·,·,
O=C(O)c1ccc(O)c2ncc(N3CCOCC3)cc12,·,·,·,·,·,4.3%,·,·,·,·,·,
COc1ccc(-n2c(SCc3nc(-c4ccc(Cl)cc4)no3)nnc2-c2ccncc2)cc1,6.3%,31.5%,?,?,33.4%,-26.2%,·,·,·,·,·,
Cc1ccc(NC(=O)CSc2ncc3c(n2)-c2ccccc2N(C)S3(=O)=O)c(Cl)c1,1.6%,-10.5%,15.4%,6.45µM*,6.0%,-8.5%,?,3.7%,-3.5%,-14.9%,?,
CCC(=O)N1CCc2cc(Br)cc(S(=O)(=O)N3CCCC(C(=O)NCc4cccc(OC)c4)C3)c21 (configuration not stated),-2.7%,4.5%,18.4%,14.2µM*,-13.6%,11.0%,-16.6%,5.2%,7.2%,-20.8%,-40.6%,
COc1ccc(CCNc2ncnc3onc(C)c23)c(OC)c1,0.7%,-5.2%,?,4.01µM*,-27.0%,3.8%,-17.5%,4.4%,-17.2%,?,3.96µM*,
CCc1ccc(NC(=O)c2ccc3c(c2)c(C)c(C)n3Cc2ccccc2)cc1,-13.7%,15.4%,-8.1%,?,3.7%,-3.3%,-8.8%,2.7%,?,-5.9%,?,
COc1ccc(NC(=O)N2CCc3c(sc4c3CCCC4)C2c2ccc(F)cc2)cc1 (configuration not stated),19.9%,6.8%,?,15.2µM*,13.1%,-1.0%,-11.6%,-13.3%,2.1%,?,-30.2%,
COc1ccc(-n2c(=O)c3c(c4cc(OC)ccc4n3C)n(CCC(C)C)c2=O)cc1,1.1%,0.8%,8.4%,2.06µM*,9.9%,9.8%,-18.1%,-1.9%,3.1%,8.6%,-21.3%,
CCN1CCN(c2cc(C)c3cc(NC(=O)/C=C/c4cccc(OC)c4OC)ccc3n2)CC1,?,-17.5%,?,-17.6%,?,?,·,·,·,·,·,
Cc1ccn(-c2ccc(-c3ncco3)cc2)c(=O)c1-c1ccc2nc(N)ncc2c1,·,·,·,·,·,-17.7%,·,·,·,·,·,
COc1cc(NS(=O)(=O)c2ccc3[nH]c4c(c3c2)CCCC4)cc(OC)c1OC,?,-2.2%,-6.8%,12.1µM*,?,i,-10.2%,?,-2.1%,-19.3%,?,
CCN(C(=O)CSc1nc(-c2ccccc2)no1)c1cccc(C)c1,6.1%,15.5%,-8.5%,12.9µM*,19.1%,-22.5%,19.3µM*,4.85µM*,-12.6%,?,35.0%,
CCOCCCn1c(=N)c(C(=O)NC(C)c2ccccc2)cc2c(=O)n3cccc(C)c3nc21 (configuration not stated),?,10.7%,?,15µM*,-3.3%,24.7%,-13.2%,8.2%,-1.2%,-1.8%,?,
CCCCn1c(=N)c(C(=O)NC2CCCCC2)cc2c(=O)n3cccc(C)c3nc21,-6.4%,-2.1%,24.9%,-3.2%,-2.5%,23.7%,·,·,·,·,·,
Cc1ccc(Cl)cc1NC(=O)c1oc2ccc(S(=O)(=O)N3CCC4(CC3)OCCO4)cc2c1C,7.6%,3.4%,3.5%,7.51µM*,-4.1%,i,-11.2%,2.4%,0.7%,?,?,
CNC(=O)c1cc2ccccc2o1,·,-7.9%,·,·,20.8%,·,·,·,·,·,·,
Cc1c(C(=O)Nc2ccccc2Cl)oc2ccc(S(=O)(=O)N3CCCCC3)cc12,-3.7%,-5.3%,1.8%,14.1µM*,17.5%,i,-0.9%,2.2%,3.5%,-4.1%,?,
NC[C@H]1O[C@H](O[C@H]2[C@@H](O)[C@@H](O[C@H]3O[C@H](CO)[C@@H](O)[C@H](N)[C@@H]3O)[C@H](N)C[C@@H]2N)[C@H](N)C[C@H]1O,·,·,·,·,·,1.7%,·,·,·,·,·,
